PubChem BioAssay (Tox21)
Active and inactive are the calls of the source. The call rests on the fitted dose curve; in most records, active means well fitted curve in the direction sought with a large enough effect in the repeat runs; inconclusive means weak or mixed curves; inactive means flat fitted curve, though single readings scatter.

assay: qHTS assay to test for compound auto fluorescence at 535 nm (green) in HepG2 cells (AID 720675); details: green autofluorescence 485/535 nm, 1 h; series mostly up to 91.3 µM

SMILES | outcome
COc1nn(C(=O)NS(=O)(=O)c2ccccc2OC(F)(F)F)c(=O)n1C | inactive
COC(C)(C)CCC[C@H](C)C/C=C/C(C)=C/C(=O)OC(C)C | inactive
CCC(Cl)CCl (configuration not stated) | inactive
CCCC(=O)Cl | inactive
O=[Se]=O | inactive
O=C(C(Cl)(Cl)Cl)C(Cl)(Cl)Cl | inactive
ClP(Cl)(Cl)(Cl)Cl | inactive
O=Cc1ccc2c(c1)OCO2 | inactive
O=S(=O)(O)C(F)(F)C(F)(F)C(F)(F)C(F)(F)F | inactive
Oc1ccc(Cl)c(Cl)c1Cl | inactive
O=[N+]([O-])c1ccc(F)c([N+](=O)[O-])c1 | inactive
O=C(CBr)c1ccccc1 | inactive
C=COC(C)=O | inactive
CC1C(=O)C[C@]2(C(C)C)C[C@H]12 (some centres not stated) | inactive
CCc1ccc(C(=O)NN(C(=O)c2cc(C)cc(C)c2)C(C)(C)C)cc1 | inactive
CCOP(O)OCC | inactive
CCCCCCCCCCOC(=O)c1ccccc1C(=O)OCCCCCCCCCC | inactive
CCCC(Cn1cncn1)c1ccc(Cl)cc1Cl (configuration not stated) | inactive
CCOC(=O)COc1cc(-c2nn(C)c(OC(F)F)c2Cl)c(F)cc1Cl | inactive
O=C(Nc1ccccc1)Nc1cnns1 | inactive
CC(=O)[C@H]1CC[C@H]2[C@@H]3CC[C@H]4C[C@](C)(O)CC[C@]4(C)[C@H]3CC[C@]12C | inactive
CCOP(=S)(OCC)SCSCC | inactive
O=C(CCl)c1ccc(Cl)cc1Cl | inactive
O=C(OC1CCCCC1)c1ccccc1C(=O)OC1CCCCC1 | inactive
NCC(CC(=O)O)c1ccc(Cl)cc1 (configuration not stated) | inactive
CN1[C@@H]2CC[C@H]1CC(OC(=O)c1cc(Cl)cc(Cl)c1)C2 (some centres not stated) | inactive
Clc1cc(Cl)c(Cl)c(Cl)c1 | inactive
ClCCCCBr | inactive

assay: qHTS assay to test for compound auto fluorescence at 460 nm (blue) in HEK293 cells (AID 720678); details: blue autofluorescence 405/460 nm; series mostly up to 91.3 µM
Outline: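 Blue-channel (Ex/Em 405/460 nm) intensity measured in HEK293 cultures after overnight compound exposure at 37C; signal expressed relative to triamterene. Cells plated 2,000 per well in 10% dialyzed FBS medium and allowed 4-5 hr to attach.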

SMILES | outcome
COc1nn(C(=O)NS(=O)(=O)c2ccccc2OC(F)(F)F)c(=O)n1C | inactive
COC(C)(C)CCC[C@H](C)C/C=C/C(C)=C/C(=O)OC(C)C | inactive
O=C1NCN(c2ccccc2)C12CCN(CCCOc1ccc(F)cc1)CC2 | inactive
CCC(Cl)CCl (configuration not stated) | inactive
CCCC(=O)Cl | inactive
O=[Se]=O | inactive
O=C(C(Cl)(Cl)Cl)C(Cl)(Cl)Cl | inactive
CN(N=O)c1ccc([N+](=O)[O-])cc1 | inactive
CC(=O)NC1CCSC1=O (configuration not stated) | inactive
ClP(Cl)(Cl)(Cl)Cl | inactive
O=Cc1ccc2c(c1)OCO2 | inactive
O=S(=O)(O)C(F)(F)C(F)(F)C(F)(F)C(F)(F)F | inactive
CCn1cc[n+](C)c1 | inactive
Oc1ccc(Cl)c(Cl)c1Cl | inactive
O=[N+]([O-])c1ccc(F)c([N+](=O)[O-])c1 | inactive
CNP(=O)(OC)Oc1ccc(C(C)(C)C)cc1Cl (configuration not stated) | inactive
O=C(CBr)c1ccccc1 | inactive

SMILES | outcome
C=COC(C)=O | inactive
CC1C(=O)C[C@]2(C(C)C)C[C@H]12 (some centres not stated) | inactive
COc1nn(CSP(=S)(OC)OC)c(=O)s1 | inactive
CCc1ccc(C(=O)NN(C(=O)c2cc(C)cc(C)c2)C(C)(C)C)cc1 | inactive
CCOP(O)OCC | inactive
CCCCCCCCCCOC(=O)c1ccccc1C(=O)OCCCCCCCCCC | inactive
CCCC(Cn1cncn1)c1ccc(Cl)cc1Cl (configuration not stated) | inactive
CCOC(=O)COc1cc(-c2nn(C)c(OC(F)F)c2Cl)c(F)cc1Cl | inactive
O=C(Nc1ccccc1)Nc1cnns1 | inactive
CC(=O)[C@H]1CC[C@H]2[C@@H]3CC[C@H]4C[C@](C)(O)CC[C@]4(C)[C@H]3CC[C@]12C | inactive
CCOP(=S)(OCC)SCSCC | inactive
O=C(CCl)c1ccc(Cl)cc1Cl | inactive
O=C(OC1CCCCC1)c1ccccc1C(=O)OC1CCCCC1 | inactive
NCC(CC(=O)O)c1ccc(Cl)cc1 (configuration not stated) | inactive
CN1[C@@H]2CC[C@H]1CC(OC(=O)c1cc(Cl)cc(Cl)c1)C2 (some centres not stated) | inactive
Clc1cc(Cl)c(Cl)c(Cl)c1 | inactive
ClCCCCBr | inactive
